Screening data deposited in PubChem by several laboratories.
Hits are enriched below; roughly 1.6% of the tested compounds scored in any of these assays.
BJeLR lethal: kills HRASV12-expressing BJeLR cells. inhibition, % (concentration not given with the values). 0.17% of 300,000 active. BJeLR (HRASV12) viability, CellTiter-Glo ATP luminescence, 48 h; in the data active = inhibition above about 50%
CCHFV vOTU inh: blocks the CCHF virus ovarian tumor domain protease; CCHFV vOTU protease, Pep-AMC fluorescence; inhibition, % at 11.5 µM; 0.55% of 370,000 active; AID 651958; in the data active = inhibition above about 30%; also: 0% = vehicle wells with enzyme and 100% = no enzyme wells
ugtP null kill: growth inhibition of S. aureus ugtP deletion strain; S. aureus RN4220 ugtP deletion, OD600 growth, 16 h; growth inhibition, % (test concentration not listed); 0.54% of 330,000 active; AID 1259309; in the data active = growth inhibition above about 68%;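 also: plate controls were untreated wells for no effect and antibiotic for full effect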
PfHsp40 yeast: restores yeast growth despite PfHsp40 toxicity | 0.68% of 340,000 active | S. cerevisiae expressing PfHsp40, growth rescue, ATP luminescence | growth rescue, % at 12.5 µM | AID 504582; in the data active = growth rescue above about 28%, passing the limit was not always enough;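 also: yeast W303a lacking pdr1 and pdr3 grown in galactose medium; growth measured after three days at 30 °C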
RN4220 kill: kills Staphylococcus aureus RN4220; S. aureus RN4220 growth, OD600, 16 h; inhibition, % (concentration not given with the values); 0.33% of 330,000 active; in the data active = inhibition above about 85%;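 also: plate controls were untreated cells for no effect and reference antibiotic for full effect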
* marks the source's active call; other numbers are inactive results; nt = no result given.

SMILES	BJeLR lethal	CCHFV vOTU inh	ugtP null kill	PfHsp40 yeast	RN4220 kill
CC(O)Cc1cn(-c2cc3cc(C#Cc4ccsc4)ccc3oc2=O)nn1 (stereo not drawn)	nt	nt	8.7	nt	10.7
CCCCCCC(C)(C)c1ccc(C2CC(O)CCC2CCCO)c(O)c1 (stereo not drawn)	nt	nt	-2.3	nt	-6.8
CN(C)Cc1c(C(=O)NN=Cc2cccs2)nnn1-c1nonc1N	nt	nt	8.8	nt	6.7
CC[C@@H](C)[C@H](NC(=O)Cc1c(C)c2cc3c(C)coc3c(C)c2oc1=O)C(=O)O	-6.7	-15.2	-0.6	0.5	-0.4
COc1ccc(N(C(=O)CCl)C(C(=O)NC2CCCCC2)c2cccnc2)cc1 (stereo not drawn)	80.7*	5.1	-2.4	0.4	9.4
N#C/C(=C(/O)CCl)c1nnc2n1CCCCC2	5.9	-1.8	6.1	-0.9	7.9
Cc1ccc(NS(=O)(=O)c2ccc3c(c2)NC(=O)CCS3)c(C)c1	-1.2	6.0	95.6*	-0.6	98.0*
NC(=O)c1ccsc1NC(=O)c1ccc([N+](=O)[O-])o1	nt	8.3	100.0*	0.7	100.1*
OCCN(C=Nc1nc(-c2ccc(Br)cc2)cs1)CCO	nt	nt	8.0	nt	3.4
Cn1cccc1CC(=O)NN=Cc1ccccc1	nt	nt	12.3	nt	5.6
O=C(NNC(=S)NC1CCCCC1)c1sc2ccccc2c1Cl	-2.6	24.1	43.9	21.1	-6.6
O=C(Cn1nnc(-c2ccccc2Cl)n1)N/N=C/c1ccc2c(c1)OCO2	-12.0	-4.9	nt	60.3*	nt
Cc1ccccc1C(=O)NNC(=S)NC(=O)c1ccc(Cl)cc1Cl	-3.2	10.8	39.4	395.1*	62.3
F[B-](F)(F)c1cc2cc(Br)ccc2s1	nt	nt	nt	186.2*	nt
CN(C)CCCNc1cc(C(C)(C)C)nc2c(-c3ccc(Cl)cc3)cnn12	11.5	5.7	99.8*	43.7*	100.7*
Cc1ccc(C=C2C(Cl)=C(Cl)C(Cl)=C2Cl)cc1	38.6	nt	100.2*	nt	96.7*
CCCCCCCCN1C(=O)[C@H](CC(=O)NCCCOCCCC)C[C@@]2(C(=O)OC)CC(C)(C)CC=C12	nt	22.0	nt	nt	nt
Oc1ccc(/C=N/N(Cc2ccccc2)c2ccccc2)c(O)c1O	5.6	11.1	nt	41.7*	nt
Brc1ccc(Cn2c(-c3ccc(Br)o3)nc3ccccc32)o1	-7.3	3.2	-7.3	55.6*	-1.4
COc1ccc(O)c(C(=O)CC(=O)c2ccccc2C)c1	0.8	-6.1	12.0	314.2*	30.7
CN(N=Cc1ccc(Cl)cc1Cl)c1ncc(Cl)cc1C(F)(F)F	nt	nt	54.3	nt	-1.2
COc1ccc(O)c(C=NN2CCCCC2)c1	nt	nt	8.2	nt	6.7
COc1cc2cnc(-c3ccccc3)c(-c3ccc(C(F)(F)F)cc3)c2cc1OC	nt	6.7	100.5*	4.8	100.0*
CCC(=O)NNC(=S)NC(=O)c1ccc(C)cc1	2.8	-10.8	12.9	68.6*	16.4
O=C(c1ccc([N+](=O)[O-])s1)N1CCCc2ccccc21	-12.7	10.7	19.5	1.0	14.3
SMILES	BJeLR lethal	CCHFV vOTU inh	ugtP null kill	PfHsp40 yeast	RN4220 kill
Cc1ccc(C=NNC(=O)c2cccc(NC(=O)c3ccccc3C)c2)o1	nt	nt	6.0	nt	-1.8
COc1cc(C=NN=C2SCC(=O)N2c2ccc(O)cc2)ccc1O	nt	nt	4.2	nt	1.3
F[B-](F)(F)c1cc2ccccc2s1	nt	18.4	nt	8.5	nt
ON=Cc1cn(-c2ccccc2)nn1	nt	nt	1.3	nt	3.7
CC(=NOCC(=O)OCC(=O)NCc1ccccc1)c1ccc2c(c1)OCO2	nt	nt	-3.5	nt	0.7
COC(=O)C1=C(c2cccc(OC)c2OC)CC2CCC1N2C(=O)NC1CCCCC1 (stereo not drawn)	nt	nt	-11.2	nt	-4.0
Oc1ccc(F)c2cccnc12	2.6	-14.4	12.2	-1.0	23.2
O=C(Nc1cc(C(F)(F)F)ccc1N1CCOCC1)c1n[nH]c(=O)c2ccccc12	-2.4	-5.0	98.0*	-0.5	99.7*
CC1CCCC(=NNC(=O)c2ccccc2-n2cccc2)C1 (stereo not drawn)	nt	nt	-6.3	nt	-2.4
COc1c(C(O)CC(C)C)ccc2c1C(=O)OCc1cc(C)cc(O)c1O2 (stereo not drawn)	0.3	6.4	-2.6	0.6	2.0
CC(C)Cn1c(=O)c(C(=O)NN=Cc2cccc(F)c2)c(O)c2ccccc21	nt	nt	99.1*	nt	100.5*
COC(=O)CSc1nc2cc3c(cc2cc1C)OCCO3	-6.2	7.4	1.2	163.0*	16.6
Cc1ccc(/C=N/Nc2nncc(-c3ccccc3)n2)o1	0.7	7.4	nt	-0.8	nt
CC(C)(C)c1nnc(N/N=C/c2ccccc2O)n(N)c1=O	61.9*	3.9	nt	71.0*	nt
Cc1ccc2c(c1)C1C(CO2)C(c2ccccc2)[C@]2(C)C(=O)Nc3ccccc3C(=O)N12 (stereo partly drawn)	nt	nt	2.2	nt	-5.5
CCN(CC)S(=O)(=O)c1cc(NC(=O)CN2C(=O)NC3(CCCc4ccccc43)C2=O)ccc1C (stereo not drawn)	-0.1	11.0	-6.0	2.0	-4.1
O=c1c2c(-c3ccccc3)csc2nc2c3ccccc3c(NCCN3CCOCC3)nn12	-0.5	-35.7	60.1	-0.1	91.1*
CCCCn1c(=O)c(C(=O)NCc2ccncc2)c(O)c2ccccc21	6.2	9.0	-5.4	219.1*	-5.9
CC(=O)Nc1cccc(-c2ccnc3c2CC(C)(C(=O)Nc2cccc(OC(F)(F)F)c2)O3)c1 (stereo not drawn)	nt	12.5	nt	nt	nt
Cn1c(-c2ccc(Br)o2)nc2ccccc21	21.5	8.4	17.8	-0.9	2.2
CCCC1COC(Cn2cncn2)(c2ccc(Cl)cc2Cl)O1 (stereo not drawn)	-7.8	17.6	7.9	134.1*	4.0
CN(C(=O)c1ccc(NC(=O)Cc2ccc(NC(=O)C3CCN(C(=O)C4CCCC4)CC3)cc2)cc1)C1CC1	nt	2.0	2.5	36.4*	6.3
Cc1cc(NCCCn2ccnc2)n2ncc(-c3ccc(Cl)cc3)c2n1	-3.5	0.0	91.1*	-0.2	30.3
Cc1cccc(C(=O)NC(=S)Nc2ccccc2C(=O)O)c1	-0.2	-1.3	-2.7	0.9	0.4
Nc1ccc(S(=O)(=O)Nc2cnc3ccccc3n2)cc1	2.9	4.1	91.0*	2.1	2.8
O=[N+]([O-])c1ccc(C=NN2CCN(c3ccncc3S(=O)(=O)N3CCCCC3)CC2)cc1	nt	nt	-1.2	nt	0.9
CCOc1ccccc1CN1CCC(N2CCC(C(=O)NC3CC3)CC2)CC1	2.7	10.4	3.9	30.3*	2.7
O=C(/C=C/c1ccccc1O)c1ccco1	10.4	-10.5	-8.0	0.1	9.9
